From the supplement of paper PMC11219838

Tested on: Meloidogyne hapla J2
Assay: proportion of mobile M. hapla J2 relative to DMSO control (fraction of DMSO control); higher = more viable, less nematicidal, active = 0.7 or less
Settings: 60 µM; 5 days; temperature: 20 °C
Outline: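 Two biological replicates were run and averaged, each on 96-well plates in which about 25 M. hapla J2 sat in distilled water per well. Compound was pinned in to give 60 µM final and 0.6% v/v DMSO, and the sealed plates were shaken at 200 rpm and 20 °C for 5 days before 2 µL 1 M NaOH was added. Mobility was scored microscopically and divided by the mean from the plate's DMSO-only wells, of which there were eight.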

Compound	proportion of mobile M. hapla J2
O=C(c1ccccc1-c1nc(-c2ccccc2Cl)no1)N1CCCCC1	0.932 (inactive)
Cc1ccc(-c2nc(-c3ccccc3)no2)cc1C	0.884 (inactive)
N#Cc1ccc(OCc2nc(-c3ccc(Br)o3)no2)cc1	1.06 (inactive)
Fc1ccc(-c2noc(COc3cccc(Cl)c3)n2)cc1	0.908 (inactive)
CCCOc1ccc(-c2ccc(-c3nc(-c4cccnc4)no3)cc2)cc1	1.02 (inactive)
c1ccc2cc(-c3nc(-c4ccncc4)no3)ccc2c1	0.994 (inactive)
Clc1ccc(OCc2nc(-c3ccccc3)no2)cc1	1.04 (inactive)
O=C(CSc1nnc(-c2cccc(Br)c2)o1)N1CCCCC1	0.915 (inactive)
Cc1cccc(OCc2nc(-c3ccncc3)no2)c1C	0.937 (inactive)
Cc1cc(OCc2nc(-c3cccnc3)no2)cc(C)c1Br	1.05 (inactive)
COc1nc(C)ccc1-c1noc(-c2ccc(Cl)cc2)n1	0.832 (inactive)
COc1nc(-c2ccccc2)ccc1-c1noc(-c2ccco2)n1	0.685 (active)
Cc1ccc(-c2nnc(SCC(=O)Nc3nccs3)o2)cc1	1.04 (inactive)
Brc1ccccc1-c1nc(-c2ccncc2)no1	0.995 (inactive)
FC(F)(F)c1cccc(-c2noc(-c3cccs3)n2)c1	0.893 (inactive)
Cc1ccc(-c2noc(-c3ccc(C)cc3)n2)cc1	1.01 (inactive)
Cc1ccc(OCc2nc(-c3ccc(Br)o3)no2)cc1C	1 (inactive)
Cc1ccc(OC(C)c2nc(-c3ccc4c(c3)OCO4)no2)cc1C (stereo not drawn)	0.943 (inactive)
N#Cc1ccccc1CSc1nnc(-c2ccco2)o1	0.859 (inactive)
N#Cc1ccc(CSc2nnc(-c3ccncc3)o2)cc1	0.972 (inactive)

Compound	proportion of mobile M. hapla J2
Cc1ccc(C)c(OCc2nc(-c3ccccc3Cl)no2)c1	0.854 (inactive)
O=S(=O)(CCC(F)=C(F)F)c1ncc(Cl)s1 [fluensulfone]	0.0622 (active)
Clc1ccccc1-c1noc(COc2ccc(Br)cc2)n1	1.05 (inactive)
COc1ccc(-c2noc(CSc3nc4cc(C)ccc4[nH]3)n2)cc1	0.861 (inactive)
CCn1c(SCc2nnc(-c3ccccc3)o2)nnc1-c1ccco1	0.948 (inactive)
Cc1ccc(OCc2nc(-c3ccccc3Cl)no2)cc1C	1.04 (inactive)
COc1ccc(C(=O)CSc2nnc(-c3cccc4ccccc34)o2)cc1	0.929 (inactive)
COc1cccc(-c2nnc(SCC(=O)Nc3cccc(C(F)(F)F)c3)o2)c1	1.01 (inactive)
COc1ccc(NC(=O)CSc2nnc(-c3ccccc3C)o2)cc1	0.838 (inactive)
Cc1cc(Cl)ccc1OCc1nc(-c2ccncc2)no1	1.02 (inactive)
Clc1cc(Br)ccc1OCc1nc(-c2ccccn2)no1	1.01 (inactive)
COC(=O)c1ccc(CSc2nnc(-c3ccc(OC)cc3)o2)cc1	1.02 (inactive)
Cc1cc(OCc2nc(-c3ccncc3)no2)c(C)c(C)c1Br	1.06 (inactive)
CCN(CC)C(=O)CSc1nnc(-c2cccc(Cl)c2)o1	0.922 (inactive)
Cc1cccc(-c2noc(-c3ccc4c(c3)OCO4)n2)c1	0.974 (inactive)
Cc1ccc(-c2nnc(SCC(=O)Nc3ccc(F)cc3)o2)cc1	1.04 (inactive)
Cc1ccc(NC(=O)CSc2nnc(-c3ccccc3)o2)cc1F	1.02 (inactive)
COc1ccccc1-c1nc(-c2ccc(Cl)cc2Cl)no1	1 (inactive)
CCc1ccc(OCc2nc(-c3cccnc3)no2)cc1	1.04 (inactive)

Tested on: Caenorhabditis elegans dauer (daf-2(e1370))
Assay: proportion of mobile C. elegans dauer larvae relative to DMSO control (fraction of DMSO control); higher = more viable, less nematicidal, active = 0.63 or less; extreme values may be limits of the assay
Settings: 60 µM; 5 days; temperature: 20 °C
Outline: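 Synchronized C. elegans daf-2(e1370) larvae were held at 25 °C for 48 h on MYOB plates with E. coli OP50 to form dauers, and about 20 dauers were added per 96-well well in liquid NGM. Compound was pinned to 60 µM final (0.6% v/v DMSO), and sealed plates were shaken at 200 rpm for 5 days at 20 °C. The proportion of mobile worms was scored under a dissection microscope relative to DMSO controls and averaged over two biological replicates.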

Compound	proportion of mobile C. elegans dauer larvae
O=C(c1ccccc1-c1nc(-c2ccccc2Cl)no1)N1CCCCC1	1 (inactive)
Cc1ccc(-c2nc(-c3ccccc3)no2)cc1C	1 (inactive)
N#Cc1ccc(OCc2nc(-c3ccc(Br)o3)no2)cc1	1 (inactive)
Fc1ccc(-c2noc(COc3cccc(Cl)c3)n2)cc1	1 (inactive)
CCCOc1ccc(-c2ccc(-c3nc(-c4cccnc4)no3)cc2)cc1	1 (inactive)
c1ccc2cc(-c3nc(-c4ccncc4)no3)ccc2c1	1 (inactive)
Clc1ccc(OCc2nc(-c3ccccc3)no2)cc1	1 (inactive)
O=C(CSc1nnc(-c2cccc(Br)c2)o1)N1CCCCC1	1 (inactive)
Cc1cccc(OCc2nc(-c3ccncc3)no2)c1C	1 (inactive)
Cc1cc(OCc2nc(-c3cccnc3)no2)cc(C)c1Br	1 (inactive)
COc1nc(C)ccc1-c1noc(-c2ccc(Cl)cc2)n1	1 (inactive)
COc1nc(-c2ccccc2)ccc1-c1noc(-c2ccco2)n1	1 (inactive)
Cc1ccc(-c2nnc(SCC(=O)Nc3nccs3)o2)cc1	1 (inactive)
Brc1ccccc1-c1nc(-c2ccncc2)no1	0.274 (active)
FC(F)(F)c1cccc(-c2noc(-c3cccs3)n2)c1	1 (inactive)
Cc1ccc(-c2noc(-c3ccc(C)cc3)n2)cc1	0.881 (inactive)
Cc1ccc(OCc2nc(-c3ccc(Br)o3)no2)cc1C	1 (inactive)
Cc1ccc(OC(C)c2nc(-c3ccc4c(c3)OCO4)no2)cc1C (stereo not drawn)	1 (inactive)
N#Cc1ccccc1CSc1nnc(-c2ccco2)o1	0.85 (inactive)
N#Cc1ccc(CSc2nnc(-c3ccncc3)o2)cc1	1 (inactive)

Compound	proportion of mobile C. elegans dauer larvae
Cc1ccc(C)c(OCc2nc(-c3ccccc3Cl)no2)c1	1 (inactive)
O=S(=O)(CCC(F)=C(F)F)c1ncc(Cl)s1 [fluensulfone]	1 (inactive)
Clc1ccccc1-c1noc(COc2ccc(Br)cc2)n1	1 (inactive)
COc1ccc(-c2noc(CSc3nc4cc(C)ccc4[nH]3)n2)cc1	1 (inactive)
CCn1c(SCc2nnc(-c3ccccc3)o2)nnc1-c1ccco1	1 (inactive)
Cc1ccc(OCc2nc(-c3ccccc3Cl)no2)cc1C	1 (inactive)
COc1ccc(C(=O)CSc2nnc(-c3cccc4ccccc34)o2)cc1	1 (inactive)
COc1cccc(-c2nnc(SCC(=O)Nc3cccc(C(F)(F)F)c3)o2)c1	1 (inactive)
COc1ccc(NC(=O)CSc2nnc(-c3ccccc3C)o2)cc1	1 (inactive)
Cc1cc(Cl)ccc1OCc1nc(-c2ccncc2)no1	1 (inactive)
Clc1cc(Br)ccc1OCc1nc(-c2ccccn2)no1	1 (inactive)
COC(=O)c1ccc(CSc2nnc(-c3ccc(OC)cc3)o2)cc1	1 (inactive)
Cc1cc(OCc2nc(-c3ccncc3)no2)c(C)c(C)c1Br	1 (inactive)
CCN(CC)C(=O)CSc1nnc(-c2cccc(Cl)c2)o1	1 (inactive)
Cc1cccc(-c2noc(-c3ccc4c(c3)OCO4)n2)c1	1 (inactive)
Cc1ccc(-c2nnc(SCC(=O)Nc3ccc(F)cc3)o2)cc1	1 (inactive)
Cc1ccc(NC(=O)CSc2nnc(-c3ccccc3)o2)cc1F	1 (inactive)
COc1ccccc1-c1nc(-c2ccc(Cl)cc2Cl)no1	1 (inactive)
CCc1ccc(OCc2nc(-c3cccnc3)no2)cc1	0.436 (active)
